The results in this text go back to PubChem BioAssay AID540326 (Broad Institute, 2011).

The experiment can be described thus: compounds quenching DiI signal without cells – biochemical, cherry-pick samples, plate reader fluorescence, artefact control for SR-BI HDL uptake inhibitor project, dose response (AID 540326).

The other results are listed elsewhere or left out. The source made the active and inactive calls.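 How the source made its calls: active means quenching, a falling signal, with AC50 below a set limit tied to the top valid dose (actives reach about 32 µM in these data); inconclusive means no clear call, values can overlap the other calls; inactive means rising signal, and the rest.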

Turning to `CC(=O)OC1C2(CC3N4C(=O)C5(CO)SSC4(CC31O)C(=O)N5C)OC(C)C(C)(C)C2=O` (stereo unspecified), the outcome was inactive.
